In the library only some 21% were active in any assay of this set; here they are far more common.
AMA1-RON2 inh = inhibitors of Plasmodium falciparum AMA1-RON2 interaction. AlphaScreen AMA1-biotinylated RON2 peptide binding. Potency, µM (top dose mostly 58.2 µM), inactives show top-dose activity change, negative = inhibition, most hits filed as inhibitors. 360,000 tested, 0.2% active. AID 720542;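 further: potency means the concentration at half of the fitted maximal effect; 0% = vehicle wells and -100% = peptide control; nearly all actives have a fitted effect of over 45% in size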
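AMA1 (3D7) with his tag at 25 nM final met compounds first, then biotinylated RON2 peptide at 25 nM; detection used donor plus acceptor beads, 10 µg/mL apiece, read by AlphaScreen after 30 min at room temperature.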
HCV inhibitor = HCV inhibition; Potency, µM (top dose mostly 41.8 µM), for the others: top-dose activity change, negative = inhibition, most hits filed as inhibitors; AID 651820; 340,000 tested, 3.4% active; Huh7.5.1 HCVcc-Cre infection, luciferase reporter, 44 h; further: potency means the concentration at half of the fitted maximal effect; on the % scale 0 is the no-effect control and ±100 the full control effect
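Whole-lifecycle infectious HCVcc-Cre system; cells 1,000/well, compound then virus (~0.5 moi) added 4 h after plating, 44 h culture. Luciferase read 15 sec following 15 min substrate incubation, room temp.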
CHX counter = counter-screen for Shiga toxin inhibitors: cycloheximide protein synthesis inhibition; AID 2314; 300,000 tested, 12% active; max response, %; cell reporter, cycloheximide protein synthesis inhibition counterscreen; in the data active means max response mostly above about 13%, no sharp cut-off; inactive means mostly below about 14%; further: read at 38.3 µM for the half of the compounds with a filed dose; 0% is about no effect
Shiga toxin inh = blocks Shiga toxin action in Vero cells; Vero cells, Shiga toxin protein synthesis inhibition reporter; 290,000 tested, 9.2% active; inhibition, % at 38.7 µM; in the data active means inhibition mostly above about 28%, no sharp cut-off; inactive means mostly below about 43%; further: 0% is about no effect
Pf growth 48h = inhibits P. falciparum growth in the first generation, 48 h | P. falciparum luciferase growth in erythrocytes, 48 h | Potency, µM (highest dose often 28.7 µM), without a hit: at the top dose activity change, negative = inhibition, most hits filed as inhibitors | 310,000 tested, 5.9% active | AID 504832; further: potency means the concentration at half of the fitted maximal effect; on the % scale 0 is the no-effect control and ±100 the full control effect
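Luciferase-expressing parasites in RBCs, 2% Hct / 0.1% parasitemia final; RPMI 1640 + 0.5% Albumax; 37 C, 5% CO2, one generation; luminescence read-out, lower signal = inhibition.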
Pf growth 96h = P. falciparum growth inhibition at 96 hour, primary screen for plastid delayed-death inhibitors; P. falciparum luciferase reporter growth, 96 h; Potency, µM (titrated, usually from 28.7 µM), for the others: at the top dose activity change, negative = inhibition, actives largely listed as inhibitors; 320,000 tested, 6.9% active; AID 504834; further: potency means the concentration at half of the fitted maximal effect; on the % scale 0 is the no-effect control and ±100 the full control effect
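Compounds incubated with erythrocytes infected by luciferase-expressing P. falciparum (2% hematocrit, 0.05% parasitemia final) for 96 hours, 37 C in 5% CO2. Growth inhibition scored as decreased luciferase luminescence.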
An asterisk follows results filed as active. Unless noted, the call rests on the fitted dose curve; in most records, active means well fitted curve in the direction sought with a large enough effect; inconclusive means small, poorly fitted or top-dose-only effect, or another doubt; inactive means no such curve, though single readings can be large; an effect the other way counts as inactive or inconclusive.

Results for Cc1ccc(S(=O)(=O)N2CCCCC2)cc1NC(=O)COC(=O)CN1C(=O)NC2(CC(C)CC(C)(C)C2)C1=O (centres undefined) ?
AMA1-RON2 inh: -9%; HCV inhibitor: 19%

What do the screens show for `Cc1nc2ccccc2n1-c1ccccc1`?
AMA1-RON2 inh: -14%; HCV inhibitor: inconclusive; CHX counter: -2; Shiga toxin inh: -1; Pf growth 48h: -1%; Pf growth 96h: -16%

What do the screens show for `Cc1cc(NC(=O)c2cc3cccc([N+](=O)[O-])c3[nH]2)ccc1F`?
AMA1-RON2 inh: -1%; HCV inhibitor: 11µM*; CHX counter: 56*; Shiga toxin inh: 86*; Pf growth 48h: inconclusive; Pf growth 96h: inconclusive

How did Cc1ccc(S(=O)(=O)CC(C)(O)C(=O)Nc2cccc(C(F)(F)F)c2)cc1 (centres undefined) do in these assays?
AMA1-RON2 inh: 4%; HCV inhibitor: 2%; CHX counter: 1; Shiga toxin inh: -17; Pf growth 48h: -11%; Pf growth 96h: 9%

Results for CCN(CC)S(=O)(=O)c1ccc(N2CCOCC2)c(NC(=O)CC(C)(C)C)c1 ?
AMA1-RON2 inh: 5%; HCV inhibitor: -2%; CHX counter: 4; Shiga toxin inh: -13; Pf growth 48h: inconclusive; Pf growth 96h: inconclusive

How did CC(=O)Nc1ccc(S(=O)(=O)N2CCN(CC(=O)N3CCOCC3)CC2)cc1 do in these assays?
AMA1-RON2 inh: -1%; HCV inhibitor: 21%; CHX counter: 0; Shiga toxin inh: -5; Pf growth 48h: -2%; Pf growth 96h: 39%

How did CCOc1ccc2nc(SCC(=O)NC3CC3)sc2c1 do in these assays?
AMA1-RON2 inh: -10%; HCV inhibitor: inconclusive; CHX counter: 15*; Shiga toxin inh: 20; Pf growth 48h: 21%; Pf growth 96h: 61%

How did CCOC(=O)c1c(-c2ccc(F)cc2)csc1NC(=O)CN1C(=O)NC2(CCCCC2C)C1=O (centres undefined) do in these assays?
AMA1-RON2 inh: 19%; HCV inhibitor: inconclusive; CHX counter: -1; Shiga toxin inh: 2; Pf growth 48h: 10µM*; Pf growth 96h: 9.3µM*

Results for CC1CN(C(=O)CSc2nnc(-c3cccs3)n2N)CC(C)O1 (centres undefined) ?
AMA1-RON2 inh: -4%; HCV inhibitor: 15%; Pf growth 48h: 7%; Pf growth 96h: -13%

How did O=C(NC(=O)N1CCN(c2ccc(F)cc2)CC1)c1ccccc1 do in these assays?
AMA1-RON2 inh: -12%; CHX counter: 20*; Shiga toxin inh: 32; Pf growth 96h: inconclusive

What do the screens show for `COc1ccc(-n2nc(C(=O)c3cccs3)cc(-c3nc4ccccc4[nH]3)c2=N)cc1`?
AMA1-RON2 inh: 51%; HCV inhibitor: 11µM*; CHX counter: 1; Shiga toxin inh: -3; Pf growth 48h: 3.3µM*; Pf growth 96h: inconclusive

How did CCc1noc(C)c1C(=O)Nc1nc2c(C)cccc2s1 do in these assays?
AMA1-RON2 inh: 4%; HCV inhibitor: -24%; Pf growth 48h: 8%; Pf growth 96h: 0%

What do the screens show for `O=C(Nc1ccc2c(c1)OCO2)c1ccc(COc2ccc3c(c2)CCC3)o1`?
AMA1-RON2 inh: -1%; HCV inhibitor: -16%; CHX counter: 43*; Shiga toxin inh: 45*; Pf growth 48h: -21%; Pf growth 96h: -59%

Results for CN(Cc1ccccc1)Cc1nc2c(c(=O)n(C)c(=O)n2C)n1Cc1ccc(F)cc1 ?
AMA1-RON2 inh: -3%; HCV inhibitor: -18%; CHX counter: -1; Shiga toxin inh: -12; Pf growth 48h: 12µM*; Pf growth 96h: 12µM*

What do the screens show for `CCN(CC(=O)Nc1ccc2c(c1)OCCO2)C(=O)c1ccc(C)c(S(=O)(=O)N2CCOCC2)c1`?
AMA1-RON2 inh: 7%; HCV inhibitor: 12%; Pf growth 48h: inconclusive; Pf growth 96h: 11%

Results for CCOc1ccc2nc(NC(=O)Cn3cnc4c3c(=O)n(C)c(=O)n4C)sc2c1 ?
AMA1-RON2 inh: 4%; HCV inhibitor: -2%; CHX counter: 14; Shiga toxin inh: 22; Pf growth 48h: 14%

How did O=C(CSc1nnnn1-c1ccc(F)cc1)Nc1ccccc1F do in these assays?
AMA1-RON2 inh: 1%; HCV inhibitor: -1%; CHX counter: -1; Shiga toxin inh: -4; Pf growth 48h: 24%; Pf growth 96h: 8.3µM*

Results for COCCNC(=O)C1CCC(CNS(=O)(=O)c2ccc3c(c2)CC(C)N3C(=O)C2CC2)CC1 (centres undefined) ?
AMA1-RON2 inh: 14%; HCV inhibitor: -4%; CHX counter: -2; Shiga toxin inh: -9; Pf growth 48h: 13%; Pf growth 96h: 12µM*

How did Cc1ccc(-c2nc3ncccc3o2)cc1NC(=O)c1ccc2c(c1)OCO2 do in these assays?
AMA1-RON2 inh: 3%; HCV inhibitor: 5%

What do the screens show for `CCOC(=O)/C(C#N)=C\c1c(OCC)n(CC)c2ccccc12`?
AMA1-RON2 inh: -24%; HCV inhibitor: inconclusive; CHX counter: -4; Shiga toxin inh: -9; Pf growth 48h: inconclusive; Pf growth 96h: 12µM*

Results for COc1ccc(CNC(=O)c2cccc(S(=O)(=O)N3CCN(c4ccc(F)cc4)CC3)c2)cc1 ?
AMA1-RON2 inh: -28%; HCV inhibitor: 7.1µM*; Pf growth 48h: inconclusive; Pf growth 96h: inconclusive

Results for CCc1cc(=O)oc2cc(C)cc(OC(C)C(=O)NCc3ccncc3)c12 (centres undefined) ?
AMA1-RON2 inh: -2%; HCV inhibitor: inconclusive; CHX counter: 3; Shiga toxin inh: -7; Pf growth 48h: inconclusive; Pf growth 96h: 9.3µM*

How did COc1ccccc1N(O)C1CC(=O)N(c2ccc(F)cc2)C1=O (centres undefined) do in these assays?
AMA1-RON2 inh: 1%; HCV inhibitor: 0%; CHX counter: 32*; Shiga toxin inh: 61*; Pf growth 48h: 9%; Pf growth 96h: 43%

How did Clc1ccccc1-c1nnc2sc(-c3ccncc3)nn12 do in these assays?
AMA1-RON2 inh: 2%; HCV inhibitor: -10%; CHX counter: -4; Shiga toxin inh: -11; Pf growth 96h: 2%

Results for Cc1cc(Oc2cc(N)cc([N+](=O)[O-])c2)ccc1Cl ?
AMA1-RON2 inh: -3%; HCV inhibitor: -4%; CHX counter: -2; Shiga toxin inh: -10; Pf growth 48h: 14%; Pf growth 96h: 8.3µM*

Results for CCOC(=O)CNC(=S)n1cnc(N)n1 ?
AMA1-RON2 inh: 15%; HCV inhibitor: -14%; CHX counter: 6; Shiga toxin inh: -23; Pf growth 48h: inconclusive; Pf growth 96h: 53%

What do the screens show for `CC(=O)c1ccc(OCc2cc(C(=O)N3CCN(C4CCCC4)C(=O)C3)no2)cc1`?
AMA1-RON2 inh: 7%; HCV inhibitor: -16%

Results for CS(=O)(=O)N1CCN(Cc2ccccc2C(F)(F)F)CC1 ?
AMA1-RON2 inh: -7%; HCV inhibitor: -2%; CHX counter: 1; Shiga toxin inh: 1; Pf growth 48h: -3%; Pf growth 96h: -10%
